# VLA-4 inh: inhibition in a human VLA-4 binding assay; P13612; VLA-4 expressing cells, ligand binding flow cytometry; inhibition, % (about 7 µM as worked out from the volumes in the protocol); actives 0.2% (n = 330,000); in the data active = inhibition above about 50%
# MEKK3 PB1 HTS: raises or lowers MEK5 binding to the human MEKK3 PB1 domain; Q99759; bead-based flow cytometry, Alexa488-MEK5 binding to MEKK3; actives lie on both sides; 0 = blocked by unlabeled MEK5, 100 = vehicle; binding response (% of control), % at 10 µM; actives 1.4% (n = 290,000); AID 1529;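 active = binding response more than 3 SD above or below the average of its plate-row segment, actives on both sides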;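 note: Alexa488 bead fluorescence after subtracting the streptavidin-only scavenger bead signal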
# Target sequence (Q99759 whole entry, looked up, the tested form may be a part): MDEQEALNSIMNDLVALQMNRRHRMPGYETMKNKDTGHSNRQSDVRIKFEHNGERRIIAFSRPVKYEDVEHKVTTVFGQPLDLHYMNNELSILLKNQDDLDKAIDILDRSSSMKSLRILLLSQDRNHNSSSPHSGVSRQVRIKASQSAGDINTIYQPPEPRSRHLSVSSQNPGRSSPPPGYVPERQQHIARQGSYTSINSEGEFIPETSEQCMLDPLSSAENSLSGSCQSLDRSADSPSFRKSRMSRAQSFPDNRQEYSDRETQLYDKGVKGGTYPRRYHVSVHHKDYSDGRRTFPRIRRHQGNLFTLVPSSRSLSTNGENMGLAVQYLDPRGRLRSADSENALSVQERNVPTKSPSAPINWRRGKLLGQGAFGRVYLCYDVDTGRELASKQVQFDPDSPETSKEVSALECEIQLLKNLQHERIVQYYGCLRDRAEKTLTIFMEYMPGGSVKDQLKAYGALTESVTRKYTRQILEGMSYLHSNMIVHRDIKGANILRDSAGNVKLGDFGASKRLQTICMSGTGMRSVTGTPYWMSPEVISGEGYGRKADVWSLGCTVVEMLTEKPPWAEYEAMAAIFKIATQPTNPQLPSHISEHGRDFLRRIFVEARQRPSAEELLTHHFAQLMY
# MEKK2 WT-MEK5: raises or lowers MEK5 binding to wildtype human MEKK2 PB1 domain; bead flow cytometry, Alexa488-MEK5 binding to MEKK2 WT; actives lie on both sides; Q9Y2U5; binding response (% of control), % at 10 µM; actives 1.1% (n = 290,000); in the data active = binding response below about 67% or above about 130%
# MEKK2mut PB1 HTS: signal of MEK5 binding to mutant human MEKK2 PB1 domain | bead flow cytometry, Alexa488-MEK5 binding to MEKK2 mutant | percent response, % at 10 µM | actives 0.35% (n = 290,000) | AID 1530; in the data active = percent response above about 24%, passing the limit was not always enough
# MEKK2wt confirm: raises or lowers MEK5 binding to wildtype human MEKK2, retest. binding response (% of control), % at 10 µM. bead flow cytometry, Alexa488-MEK5 binding to MEKK2 WT; actives lie on both sides. shares compounds with MEKK3 PB1 HTS. AID 1892. actives 2.4% (n = 5,900); in the data active = binding response below about 16% or above about 210%; inactive = in between
# MEKK2mut confirm: signal of MEK5 binding to mutant human MEKK2, retest. shares compounds with MEKK3 PB1 HTS. bead flow cytometry, Alexa488-MEK5 binding to MEKK2 mutant. percent response, % at 10 µM. actives 2% (n = 5,900); in the data active = percent response mostly above about 71%, no sharp cut-off; inactive = mostly below about 38%;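 note: higher means compound restores mutant binding toward wildtype level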
# MEKK3 confirm: MEKK3-MEK5 PB1 inhibition, single concentration confirmation. shares compounds with MEKK3 PB1 HTS. actives 1.8% (n = 5,900). AID 1894. binding response (% of control), % at 10 µM. bead flow cytometry, Alexa488-MEK5 binding to MEKK3; hits give low values;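 active = binding response below 72% of control, or above a set upper limit, though filed actives all read lower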;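 note: 100% = DMSO only wells and 0% = binding blocked by excess unlabeled MEK5; lower values mean stronger disruption of MEK5 binding to MEKK3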
# * = called active by the depositor; i = inactive; · = no result given; [ ] = another dose, or the depositor's remark. This is a sample that favours compounds with a hit; in the whole collection about 2.2% have one here.
SMILES,VLA-4 inh,MEKK3 PB1 HTS,MEKK2 WT-MEK5,MEKK2mut PB1 HTS,MEKK2wt confirm,MEKK2mut confirm,MEKK3 confirm
COC(=O)CCC(=O)OC1(C)C(=O)C2=CN(c3ccccc3)C(c3ccc(OC)cc3)=CC2=C(Br)C1=O (configuration not stated),-27,75*[inhibitor],-5.0*,5,89,-4,91
CCN(C(=O)CN1CCCCC1)C1(C)C(=O)c2ccccc2C1=O,9,140*,109,1,101,1,100
O=C(c1cccs1)c1ccc(-c2cccs2)s1,15,87,61*[inhibitor],-9,91,1,100
CCn1cc(/C=C(\NC(=O)c2ccccc2Cl)C(=O)N2CCN(C)CC2)c2ccccc21,·,101,103,-1,·,·,·
Cc1c(Cl)cnc(NC(=O)CSc2nncs2)c1Cl,-2,144*,107,0,106,7,104
CN(C)CCCN(C(=O)c1cc(-c2cccs2)nc2ccccc12)c1nc2c(F)cccc2s1,1,103,172*,27*,173,45,99
CCOC(=O)c1cccc(N2CC3CNC(=O)C2(C(=O)OC)N3C)c1 (configuration not stated),1,·,·,·,·,·,·
CCN(CC)S(=O)(=O)c1ccc(C(=O)Nc2cc(C)cc(C)c2)cc1,1,106,107,6,·,·,·
CCOC(=O)Cn1c(=O)oc2ccc(C)cc21,25,95,99,-1,·,·,·
CCC[C@@H](CNC)NC[C@H](Cc1ccccc1)NCCCCc1ccccc1,42,104,154*,8,146,27,106
Fc1ccc(N2Cc3ccsc3C=N2)cc1,17,101,99,-5,·,·,·
COc1ccc(/C(C)=N/NC(=O)c2cc(-c3cccnc3)nc3ccccc23)cc1,4,147*,110,0,129,27,121
COc1ccc(CN2CCC(n3nccc3NC(=O)C3CCCC3)CC2)cc1,-3,108,144*,20,142,26,110
COc1ccc(-c2noc(N3CCC(C(=O)NCCCN4CCCC(C)C4)CC3)n2)cc1 (configuration not stated),16,102,105,-1,·,·,·
COc1ccc(C(CCN2CCCC2)c2c(OC)cc(OC)c3c(-c4ccccc4)cc(=O)oc23)cc1 (configuration not stated),29,108,152*,20,164,45,114
COc1cc(OC)cc(-c2c(-c3ccc(F)cc3)c3cc(-c4cnc(OC)nc4)ccc3n2C)c1,22,·,·,·,·,·,·
COC(=O)C1=C(C(=O)OC)[C@@H]2N(Cc3ccccc3)c3ccccc3[C@@]23C[C@@H](C(=O)OC)N=C3N1,-6,124,141*,3,103,-3,99
NS(=O)(=O)c1ccc(CCNC(=O)CSc2ccc(Cl)cc2)cc1,10,103,114,12,·,·,·
C(=C\c1nc(N2CCCC2)c2ccccc2n1)/c1ccccc1,15,107,158*,30,153,39,111
Cc1ccc(NC(=O)CSc2ncccn2)cc1S(=O)(=O)N1CCOCC1,8,·,·,·,·,·,·
Cc1occc1C(=O)NNC(=O)c1ccccc1F,7,97,100,0,·,·,·
CC(=O)c1ccc(S(=O)(=O)NCCCC(=O)N(C)Cc2ccc3c(c2)OCO3)cc1,5,·,·,·,·,·,·
CC1(OC(=O)CCc2ccccc2)C(=O)C=C2C=C(c3ccc(C#N)cc3)N(C3CC3)C=C2C1=O (configuration not stated),36,125,140*,4,97,-1,101
Cc1ccc(Cn2cc(S(=O)(=O)c3ccc(Cl)cc3)c(=O)c3cc(F)ccc32)cc1,16,132*,102,0,95,-8,102
O=C(CSc1cccc[n+]1[O-])Nc1ccc2c(c1)OCO2,1,71*[inhibitor],71,-12,102,-1,101
SMILES,VLA-4 inh,MEKK3 PB1 HTS,MEKK2 WT-MEK5,MEKK2mut PB1 HTS,MEKK2wt confirm,MEKK2mut confirm,MEKK3 confirm
C#CCOCCOCCOCCNc1nc(N2CCN(C(=O)[C@H](CCCCN)n3cc([C@@H](N)CO)nn3)CC2)nc(N2CCN(C(=O)[C@H](Cc3ccc(O)cc3)n3cc([C@@H](N)CC(C)C)nn3)CC2)n1,45,96,117,10,·,·,·
Cc1ccc(S(=O)(=O)N2CC=C(C(=O)NC3CC3)CC2)cc1,1,94,98,-4,·,·,·
N/C(Cc1cccc2ccccc12)=N\OC(=O)Cc1cccs1,-4,144*,100,0,98,0,102
CCn1c(SCC(=O)N=Nc2c(O)[nH]c3ccccc23)nc2ccccc21,8,145*,101,1,105,7,107
C=CC[C@H](CC(=O)N(CCO)Cc1ccccc1)C(=O)NCCOC(=O)[C@@H](CC=C)CC(=O)OC(C)(C)C,-13,·,·,·,·,·,·
CC(=O)OCCCNc1cc(Sc2ccc(Cl)cc2)c2nonc2c1[N+](=O)[O-],20,132*,104,0,95,0,95
CC(NCCC(c1ccccc1)c1ccccc1)c1ccccc1 (configuration not stated),8,99,145*,12,130,13,104
CSc1nc(NCCCN(C)C)c2c3c(sc2n1)CN(C)CC3,-20,100,138*,30*,120,34,106
CCC(=O)OC1(C)C(=O)C2=COC(c3ccc(OC)cc3)=CC2=C(Br)C1=O (configuration not stated),-7,93,99,-2,·,·,·
COc1ccc(CNC(=O)Cn2nc(C)c3c(C)n(-c4ccc(C)cc4)nc3c2=O)cc1OC,5,94,94,-8,·,·,·
Cc1occc1-c1nnc(SCC(=O)Nc2ccc(F)cc2)n1Cc1ccccc1,1,2.0*[inhibitor],2.0*[inhibitor],-21,96,-5,100
C[C@@H]1CC=C[C@H]2[C@H]1C(=O)N(Cc1ccccc1)[C@H]2c1ccc(F)c(-c2ccc(N(C)C)cc2)c1,17,66*[inhibitor],54*[inhibitor],2,100,-12,98
CC(=O)Nc1ccc(S(=O)(=O)N[C@@H](C)C(=O)N2CCN(c3ccccn3)CC2)cc1,-6,·,·,·,·,·,·
CC12CCC(C(=O)NNc3ccccc3)(OC1=O)C2(C)C (configuration not stated),3,101,101,1,·,·,·
O=C(C1CCN(S(=O)(=O)c2ccccc2)CC1)N1CCN(Cc2ccccc2)CC1,9,102,101,2,·,·,·
Cc1ccc(C(=O)CCC(=O)N2CCC(C(N)=O)CC2)s1,11,·,·,·,·,·,·
Cc1cc(C)n2nc(C(=O)N3CCCC(N4CCN(c5ccccc5C)CC4)C3)cc2n1 (configuration not stated),·,105,107,9,·,·,·
CCN(CC)C(=O)CSc1nnc(-c2ccc(O)cc2)n1CC1CCCO1 (configuration not stated),6,136*,133,11,104,5,106
COc1ccc(NC(=O)CCC(=O)OCC(=O)c2ccc(Oc3ccc([N+](=O)[O-])cc3)cc2)cc1,8,113,105,1,·,·,·
Cc1ccc(N2CN(CCc3ccccc3)CNC2=S)cc1,13,95,94,-2,·,·,·
